This is a sample that favours compounds with a hit; in the whole collection about 1.2% have one here.
CCHF vOTU inh = CCHFV vOTU protease inhibitors, primary screen, biochemical, Pep-AMC substrate, fluorescence; Crimean-Congo hemorrhagic fever virus L polyprotein viral ovarian tumor (vOTU) protease …; inhibition, % at 11.5 µM; actives 0.55% (n = 370,000); AID 651958, 2012; in the data active means inhibition above about 30%; further: 0% = vehicle wells with enzyme and 100% = no enzyme wells
Mtb bLac sens = beta-lactam sensitization of Mtb H37Rv, H37Rv; M. tuberculosis H37Rv growth with meropenem, percent inhibition; inhibition, % at 25 µM; actives 0.27% (n = 330,000); AID 434955, 2010;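 further: growth measured after seven days incubation then overnight dye step; 0% = bacteria only wells and 100% = bacteria with antibiotic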
RecA intein inh = Mtb RecA intein splicing inhibitors, primary screen, biochemical, fluorescence, HTS. inhibition, % (concentration not given with the values). cell-free RecA intein splicing. AID 2221, 2009. actives 0.75% (n = 290,000). Protein RecA (Mycobacterium tuberculosis (strain ATCC 25618 / H37Rv)), P9WHJ3; in the data active means inhibition above about 30%; inconclusive means no clear call, values can overlap the other calls;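 further: 0% = vehicle wells and 100% = reference inhibitor control wells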
Target sequence (P9WHJ3 whole entry, looked up): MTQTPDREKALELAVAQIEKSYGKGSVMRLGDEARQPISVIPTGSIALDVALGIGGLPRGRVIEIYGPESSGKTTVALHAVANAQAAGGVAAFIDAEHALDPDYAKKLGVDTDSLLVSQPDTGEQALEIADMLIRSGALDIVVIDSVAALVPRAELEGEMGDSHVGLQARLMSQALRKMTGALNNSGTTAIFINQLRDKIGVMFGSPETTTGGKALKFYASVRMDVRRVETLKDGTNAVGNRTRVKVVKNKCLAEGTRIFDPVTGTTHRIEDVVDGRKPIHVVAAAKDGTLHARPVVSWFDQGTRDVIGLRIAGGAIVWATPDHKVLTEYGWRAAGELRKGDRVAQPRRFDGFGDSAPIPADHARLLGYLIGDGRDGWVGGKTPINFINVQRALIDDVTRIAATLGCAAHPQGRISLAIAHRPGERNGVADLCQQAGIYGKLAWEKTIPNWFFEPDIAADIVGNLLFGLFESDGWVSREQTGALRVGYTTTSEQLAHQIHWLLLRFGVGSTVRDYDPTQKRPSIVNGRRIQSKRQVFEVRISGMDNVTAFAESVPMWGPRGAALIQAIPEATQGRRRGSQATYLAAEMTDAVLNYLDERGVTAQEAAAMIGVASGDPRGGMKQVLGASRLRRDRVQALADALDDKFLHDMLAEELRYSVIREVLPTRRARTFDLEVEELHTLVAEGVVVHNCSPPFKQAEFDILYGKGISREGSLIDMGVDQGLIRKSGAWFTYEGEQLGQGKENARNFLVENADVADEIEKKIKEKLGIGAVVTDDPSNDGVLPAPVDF
UGM FP inh = M. tuberculosis UGM enzyme inhibitors, primary screen, biochemical, fluorescence polarization, single point | UDP-galactopyranose mutase (Mycobacterium tuberculosis (strain ATCC 25618 / H37Rv)), … | purified UGM, fluorescence polarization probe displacement | inhibition, % at 10 µM | actives 0.06% (n = 320,000) | AID 504406, 2011; in the data active means inhibition above about 10%, passing the limit was not always enough; inconclusive means no clear call, values can overlap the other calls
Rv3671c inh = Rv3671c serine protease inhibitors, primary screen, biochemical, fluorescence polarization, M. tuberculosis H37Rv; P9WHR9; AID 2606, 2010; actives 0.048% (n = 320,000); inhibition, % at 5.96 µM; in the data active means inhibition above about 38%;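 further: extracellular domain of Rv3671c used as enzyme; 0% = enzyme with DMSO and 100% = no enzyme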
GFP chromo cs = counter-screen: blocks GFP chromophore formation, dose response, counter-screen, biochemical, fluorescence, homogeneous. shares compounds with RecA intein inh. cell-free GFP chromophore formation. EC50, µM. actives 83% (n = 2,100)
The depositor's hits bear a star; ? = inconclusive; / = not tested or not shown. Unless noted, how the calls were made is not given here.

SMILES	CCHF vOTU inh	Mtb bLac sens	RecA intein inh	UGM FP inh	Rv3671c inh	GFP chromo cs
O=c1[nH]c2ccccc2nc1-c1nnnn1C1CCCC1	-21	/	/	/	/	/
CC(=O)Nc1cc(-c2cccc(NS(C)(=O)=O)c2)cn2c(-c3cccc(C(F)(F)F)c3)cnc12	7	/	/	/	/	/
CCOC(=O)N1CCN(C(=O)C[C@@H]2C[C@@]3(C(=O)OC)CC(C)(C)CC=C3N(Cc3ccccc3)C2=O)CC1	20	/	/	/	/	/
CN(CCC#N)C(=O)Cn1nc(Cc2ccncc2)c2ccccc2c1=O	-7	2	49*	1	2	>38
CCCCC[C@@H]1C=C(C(=O)O)[C@H](c2ccc(CC)cc2)N1S(=O)(=O)c1ccc(C)cc1	2	-1	/	-1	-7	/
CCOC(=O)c1ccc(N2C(=O)c3n[nH]c(C)c3C2c2ccco2)cc1 (stereo unspecified)	-1	-8	3	2	-5	/
COc1ccc(C(c2c(C)[nH]n(-c3ccccc3)c2=O)c2c(C)[nH]n(-c3ccccc3)c2=O)cc1OC	84*	7	98*	1	-214	1.3*
CCOC(=O)c1c(NC(=S)N2CCCCC2)sc2c1CCN(C(=O)OCC)C2	-11	80	33*	0	1	25*
COCCCNC(=O)/C(C#N)=C/c1cccc(NC(=O)c2ccccc2Cl)c1	-11	-3	6	-1	-6	/
CCOC(=O)C1CCN(Cc2cc(C(C)C)c(O)c(C(C)C)c2)CC1	-11	-2	59*	0	-6	>38
COc1ccc(NC(=O)CSc2c3c(nc4cc(Cl)ccc24)CCCC3)cc1OC	-1	0	-12	-3	-16	29*
Cc1cc(NS(=O)(=O)c2ccc(NC(=O)Cc3ccccc3)cc2)no1	8	/	/	/	/	/
C=CCN1[C@@H](Cc2ccccc2)COc2cccc(N3CCCC3)c2S1(=O)=O	11	/	/	/	/	/
COC(=O)[C@H](C(C)C)N(CCc1cn(CC2CCCCC2)nn1)S(=O)(=O)c1ccccc1Br	14	/	/	/	/	/
Nc1cc(OCC(F)(F)F)cc([N+](=O)[O-])c1	0	8	-3	0	-7	/
COc1cc(C=C2C(=O)c3ccccc3C2=O)ccc1O	-5	-1	46*	4	-3	>38
Cc1nc2ccccc2c2c1C(=O)N(C)C2=O	-12	0	58*	-2	7	18*
O=C1CC(NC(=O)C(F)(F)F)=NN1c1ccccc1	18	-4	90*	0	0	16*
Cc1ccc(NC(=O)C(=Cc2ccc(C(=O)O)cc2)C(=O)Nc2ccc(C)cc2C)c(C)c1	/	17	83*	2	5	7.6*
CCOC(=O)c1c(NC(=S)N2CCOCC2)sc2c1CCN(C(=O)OCC)C2	6	66	39*	0	8	33*
Cc1cc(-c2[nH]nc3c2C(c2ccc(Cl)cc2)C(C#N)=C(N)O3)c(C)s1 (stereo unspecified)	5	5	77*	0	0	23*
Cc1ccccc1-c1nc(CN(C)C(C)c2ccon2)c(C)o1 (stereo unspecified)	14	0	39*	4	6	13*
Cc1[nH]nc2c1C(c1ccc(Cl)cc1)C(C#N)=C(N)O2 (stereo unspecified)	-6	-1	75*	1	-7	29*
CCC(=O)N1CCc2cc(Br)c(S(=O)(=O)NCc3ccccc3OC)cc21	-2	/	/	/	/	/
COc1ccc([N+](=O)[O-])cc1NS(=O)(=O)c1ccc(C)cc1	-1	-3	0	1	4	/
SMILES	CCHF vOTU inh	Mtb bLac sens	RecA intein inh	UGM FP inh	Rv3671c inh	GFP chromo cs
COc1ccc(Cc2ccccc2C(=O)O)cc1	6	/	/	/	/	/
Cc1ccc(C(C[N+](=O)[O-])c2c(C)[nH]n(-c3ccccc3)c2=O)cc1 (stereo unspecified)	23	95	93*	5	-67	7.3*
CC1=C(C(=O)N(C(C)C)C(C)C)CC(CC(=O)NCc2cccc3ccccc23)C(=O)N1CCCN1CCCC1=O (stereo unspecified)	6	/	/	/	/	/
C#CCNC(=O)C[C@@H]1C(=O)N(Cc2ccc(OC)cc2)/C2=C/CCCCC[C@@]21C(=O)OCC	3	/	/	/	/	/
CCCCNC(=O)NCCCN1CCN(c2ccc(F)cc2)CC1	-1	/	/	/	/	/
CCOC(=O)C1=NN(C(=O)c2ccc(OC)cc2)C(O)(c2ccc(Cl)cc2)C1 (stereo unspecified)	10	-3	21	1	6	/
COc1ccccc1-c1cc(C(F)(F)F)nc(S(=O)(=O)CCCC(=O)NC(C)C)n1	-7	44	22	-2	4	/
COC(=O)[C@]12C[C@H](CC(=O)N3CCCCC3)C(=O)N(Cc3cccc4ccccc34)C1=C[C@H](C1CCCC1)O[C@@H]2C	7	/	/	/	/	/
O=C(CCl)N1CCN2C(=O)c3ccccc3C12c1ccc(Cl)cc1 (stereo unspecified)	-3	95	83*	1	5	4.2*
CC(=O)c1ccc(-c2cccc(-c3nc4ccccn4c3NC3CCCCC3)c2)cc1	5	98	32*	3	8	0.38*
CC1(C)CC(=O)C(Br)=C(O)C1	-1	/	/	/	/	/
C/C(CC(=O)Nc1ccc(F)cc1F)=N\NC(=O)C(=O)N1CCCCC1	/	-4	78*	-1	-9	11*
CC(C)c1nnc(NC(=O)CCS(=O)(=O)Cc2ccccc2)s1	4	-1	-1	0	-4	/
CCOc1ccc(/C=C2\SC(=S)N(CCC(=O)Nc3ccccc3C(=O)O)C2=O)cc1	2	10	36*	0	-8	>38
Cc1[nH][nH]c(=O)c1C(c1cc(Br)ccc1O)c1c(C)[nH][nH]c1=O	-10	1	97*	1	-21	0.53*
Clc1ccccc1Cn1ccc2ccc(-c3ccc4ccn(Cc5ccccc5Cl)c4c3)cc21	10	/	/	/	/	/
Cc1ccc([C@H]2C(C#N)=C(N)Oc3cc(C)oc(=O)c32)o1	-13	64	7	4	-1	/
Cc1ccc(Sc2oc(/C=N/n3cnnc3)cc2Br)cc1	8	8	62*	-1	0	35*
Cc1cc(O)cc(=O)n1-c1cccc([N+](=O)[O-])c1	-7	/	/	/	/	/
COC(=O)C1=C(C)N(Cc2ccccc2C(F)(F)F)C(=NCc2ccccc2)NC1c1cccc(F)c1 (stereo unspecified)	15	/	/	/	/	/
Cc1ccc(C2C(C#N)=C(N)Oc3n[nH]c(C)c32)cc1 (stereo unspecified)	-6	1	77*	-2	-5	19*
CCc1oc2ccccc2c1C(=O)c1cc(Br)c(O)c(Br)c1	18	-3	26	4	1	18*

Screens (PubChem)
